Bioassay records from PubChem.
EP2 modulator: EP2 receptor modulators, cAMP readout, primary screen, cell-based, HTRF cAMP, PGE2 stimulation; Prostaglandin E2 receptor EP2 subtype (Homo sapiens), P43116; EP2-expressing cells, cAMP HTRF FRET, PGE2 co-stimulation; induction, % at 25 µM; hit rate 0.83% among 260,000;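 active means compounds whose cAMP rise, as percent of the full-agonist control response, exceeds 60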;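 further: rat C6 glioma line stably carrying human EP2 under a CMV promoter; the protocol text gives 20 µM as final concentration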
RAM inhibit: inhibitors of the yeast RAM network, primary screen, dse1pr::URA3 reporter, 5-FOA selection. S. cerevisiae dse1pr::URA3 reporter, 5-FOA growth OD615, 2 d; analog-sensitive cbk1-as2 kinase mutant strain. inhibition, % at 50 µM. hit rate 1.8% among 190,000. AID 868, 2007;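 active means inhibition above a set limit, 3 SD over mean compound inhibition, cut at about 8.4% in these data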;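 further: inhibition rescues growth on 5-FOA so higher OD means more RAM inhibition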
PG9 binder: binders of HIV-1 gp120 antibody PG9, primary screen, biochemical, TR-FRET; AID 624416, 2012; TR-FRET gp120-PG9 antibody binding; hit rate 0.43% among 360,000; inhibition, % at 6.7 µM; in the data active means inhibition above about 8.5%
SKN-1 inh: suppressors of acrylamide-induced Pgst-4::GFP reporter in worms, primary screen, SKN-1 inhibitor project, whole organism, uHTS, GFP/RFP fluorescence ratio, strain VP596 | inhibition, % at 21.8 µM | C. elegans VP596 Pgst-4::GFP/RFP ratio, 24 h | hit rate 0.49% among 360,000;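 active means interference check ratio from 0.5 to 1.5 plus GFP to RFP signal ratio inhibition reaching or exceeding a fixed threshold, cut at about 30% in these data, passing the limit was not always enough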
Rev-erbA mod: modulators of Rev-erb alpha DNA binding, primary screen, biochemical, FITC-DNA, fluorescence polarization, uHTS | Rev-erbα–FITC-DNA binding, 90 min | activity, % at 10 µM | hit rate 0.79% among 370,000 | AID 1259318, 2017;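 active means activity above about 14%, limit read from the data; passing the limit was not always enough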
PGE2 EP2 inh: human EP2 receptor antagonists, primary screen, TR-FRET cAMP, C6 glioma cells. C6 glioma cells expressing human EP2; cells stimulated with saturating PGE2. inhibition, % at 25 µM. hit rate 0.52% among 260,000. AID 1422, 2008;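 active means percent inhibition above 40 after rounding to a whole number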;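 further: rat C6 glioma host cells with rolipram phosphodiesterase inhibitor present; the protocol text gives 20 µM as final concentration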
PG9 bind confirm: binders of anti-gp120 antibody PG9, confirmation, biochemical, TR-FRET. shares compounds with PG9 binder. hit rate 90% among 1,500. AID 651571, 2012. inhibition, % at 6.7 µM. TR-FRET PG9 antibody binding; in the data active means inhibition above about 9%
PGV04 Ab binding: binders of control antibody PGV04, counter-screen for PG9 antibody binder project, biochemical, TR-FRET, distinct HIV envelope site. AID 651604, 2012. shares compounds with PG9 binder. inhibition, % at 6.7 µM. hit rate 95% among 1,500. TR-FRET PGV04 antibody-gp120 binding; in the data active means inhibition above about 9.5%
Hits are given with their value; n = inactive; x = no result shown. Sampled rows, rich in hits. Any-hit rate of the full collection: about 2.9%.

SMILES | EP2 modulator | RAM inhibit | PG9 binder | SKN-1 inh | Rev-erbA mod | PGE2 EP2 inh | PG9 bind confirm | PGV04 Ab binding
Cc1nc2ccccc2nc1OCc1cccc(Cl)c1 | n | n | n | n | n | n | x | x
CC(=O)c1sc(C(C)(C)C)cc1NC(=O)c1ccccc1C(=O)O | 77 | x | 48 | n | n | n | 57 | 65
COc1ccc2nc(C)cc(SCC(=O)Nc3c(C)cccc3C)c2c1 | n | n | 10 | n | n | n | 27 | 33
COc1cc(OC)c(C2Nc3cccc4cccc(c34)N2)c(OC)c1 | x | x | 12 | n | n | x | n | 12
Cc1cc(C)n(CCn2ncc3c4sc(C)cc4n(Cc4ccc(F)cc4)c3c2=O)n1 | n | x | x | x | x | x | x | x
CCSc1nnc(NC(=O)COc2ccc3ccccc3c2)s1 | n | n | 14 | n | n | n | 20 | 35
Cc1nc2cccnc2n1C1CCN(C(=O)NCc2ccccc2)CC1 | n | x | x | x | x | n | x | x
C#CCNC(=O)c1cc2c(Br)ccc(Br)c2nc1N | x | x | 16.9 | n | n | x | 17.7 | 22.3
COc1ccc2c(c1)C(c1ccncc1)=NNC(c1cccnc1)=N2 | n | x | x | x | x | n | x | x
O=C(Cn1nnc(-c2ccccc2Cl)n1)NCc1ccc2c(c1)OCO2 | n | n | 10 | n | n | n | 11 | 14
COCCN1C(=O)C2C(C(=O)Nc3ccc(F)cc3)C3(C)C=CC2(O3)C1C(=O)NC1CCCCC1 (stereo not drawn) | n | x | x | x | x | n | x | x
Cc1cc(C)c(OCC(=O)Nc2ccc3c(c2)OCO3)cc1C | n | n | 18 | n | n | n | 20 | 24
Cc1ccc(C(=O)Nc2nnc(NC(=S)Nc3ccccc3)s2)cc1 | n | n | 12.0 | n | n | n | 16.4 | 20.2
CCOc1ccccc1NC(=O)c1ccccc1-c1ccccc1 | x | x | n | n | n | x | x | x
O=C(NC(=S)Nc1cccc(NC(=S)NC(=O)c2ccccc2)c1)c1ccccc1 | x | x | 12 | n | n | x | n | 14
O=C(Nc1cccc(Cl)c1)C1CCN(c2cnccn2)CC1 | n | x | x | x | x | n | x | x
Cc1cc(N=Nc2c(O)c3ccccc3[nH]c2=O)ccc1N=Nc1ccc(C(=O)N(C)C)cc1 | n | x | n | n | n | n | x | x
Cc1cc(N2C(=O)C(O)=C(C(=O)c3cc4ccccc4o3)C2c2cccs2)no1 (stereo not drawn) | x | x | 9.3 | n | n | x | 28 | 46
COc1ccc(OC)c(S(=O)(=O)N2CCC(C(=O)Nc3ccc(C)cc3C)CC2)c1 | n | x | x | x | x | n | x | x
O=C(Nc1ccccc1)N1CCc2scc[n+]2-c2ccccc21 | n | n | n | n | n | n | x | x
